Test results published in the supplement of paper PMC10849652.
About 7,900 targets were measured; listed, in parts, are those with a hit and a random draw of the rest. About 0.6% of all pairs of compound and target were hits.

Key:
Experiment in all cases: log2 fold change, soluble protein after heating vs DMSO (PISA); higher = thermal stabilisation; K562 cells, 10 uM, 30 min; active = over 0.2 and 3.5 SD of the protein, either way, in both replicates (recomputed)
erlotinib = compound: C#Cc1cccc(Nc2ncnc3cc(OCCOC)c(OCCOC)cc23)c1 [erlotinib]
Outline: (§1)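 Aliquots of K562 cells (2×10^6 cells/mL) treated with 10 μM compound for 30 min were heated for 3 min over 48°C-58°C. After pooling and extraction in PBS with 0.5% NP-40 at 4°C, soluble protein from a 21,000xg, 90 min spin was quantified by TMTpro 16plex LC-MS/MS with channel sums equalised. Thermal stability is expressed against control samples, from duplicates, as a log2 fold change.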

[1] = compound: C/C(=N\NC(=O)C1=CC(=CC=C1)S(=O)(=O)N2CCOCC2)/C3=C(C=CC(=C3)Cl)O
Outline: as §1

[2] = compound: C1=CC(=C(C=C1Cl)C2=NC3=NC=CN=C3C(=N2)NC4=CC=NC=C4)F
Outline: as §1

[3] = compound: C1=CC(=CC=C1C2=NC3=C(N2)C=C(C=C3)C(=O)N)OC4=CC=C(C=C4)Cl
Outline: as §1

[4] = compound: C1=CC2=C(C=CC(=C2)/C=C\3/C(=O)NC(=NCC4=CC=CS4)S3)N=C1
Outline: as §1

[5] = compound: C1=CC2=NC=CN=C2C=C1/C=C/3\C(=O)NC(=O)S3
Outline: as §1

[6] = compound: C1=CC=C(C=C1)C2=NC(=C(N2)C3=CC=NC=C3)C4=CC(=C(C=C4)Cl)O
Outline: as §1

[7] = compound: C1=CC=C2C(=C1)C3=NNC4=CC=CC(=C43)C2=O
Outline: as §1

[8] = compound: C1CCN(C1)C(=O)NC2=CC=CC(=C2)NC3=NC=C(C(=N3)NCCC4=CN=CN4)Br
Outline: as §1

[9] = compound: C1CN(CCC1(CC2=CC=C(C=C2)Cl)N)C3=NC=NC4=C3C=CN4
Outline: as §1

Measured: log2 fold change

TNPO3 (UniProt Q9Y5L0)
inactive: erlotinib -0.01 | [1] 0.132 | [2] 0.068 | [3] -0.009 | [4] -0.014 | [5] 0.029 | [6] 0.023 | [7] -0.007 | [8] 0.004 | [9] -0.03

TNPO1 (UniProt Q92973)
inactive: erlotinib -0.032 | [1] 0.08 | [2] 0.038 | [3] 0.011 | [4] -0.006 | [5] 0.016 | [6] 0.008 | [7] -0.027 | [8] -0.001 | [9] 0

WAPL isoform 3 (UniProt Q7Z5K2)
inactive: erlotinib 0.031 | [1] 0.017 | [2] 0.048 | [3] -0.037 | [4] 0.057 | [5] 0.144 | [6] 0.059 | [7] -0.012 | [8] -0.217 | [9] -0.062

XPNPEP1 isoform 3 (UniProt Q9NQW7)
inactive: erlotinib -0.005 | [1] -0.069 | [2] 0.067 | [3] 0.022 | [4] 0.076 | [5] -0.003 | [6] 0.048 | [7] 0.04 | [8] 0 | [9] 0.033

VRK2 (UniProt Q86Y07)
inactive: erlotinib 0.004 | [1] 0.014 | [2] -0.021 | [3] -0.026 | [4] -0.065 | [5] 0.011 | [6] -0.02 | [7] 0.118 | [8] 0.013 | [9] 0.072

WASHC5 (UniProt Q12768)
inactive: erlotinib 0.019 | [1] 0.084 | [2] -0.061 | [3] -0.004 | [4] 0.088 | [5] -0.058 | [6] 0.04 | [7] 0.018 | [8] 0.002 | [9] 0.002

TXNIP (UniProt Q9H3M7)
inactive: erlotinib 0.013 | [1] 0.017 | [2] 0.082 | [3] 0.025 | [4] 0.108 | [5] 0.124 | [6] 0.141 | [7] 0.034 | [8] 0.137 | [9] 0.041

UGGT1 (UniProt Q9NYU2)
inactive: erlotinib -0.027 | [1] 0.016 | [2] 0.007 | [3] 0.007 | [4] 0.018 | [5] 0.014 | [6] -0.012 | [7] 0.019 | [8] -0.015 | [9] 0.005

VWA3B isoform 6 (UniProt Q502W6)
inactive: erlotinib 0.107 | [1] -0.036 | [2] 0.213 | [3] -0.057 | [4] 0.048 | [5] 0.111 | [6] -0.214 | [7] -0.049 | [8] 0.03 | [9] -0.03

TRIP10 (UniProt Q15642)
inactive: erlotinib 0.052 | [1] 0.015 | [2] 0.203 | [3] 0.022 | [4] 0.013 | [5] -0.025 | [6] 0.044 | [7] 0.011 | [8] 0.013 | [9] -0.026

XPO5 (UniProt Q9HAV4)
Sequence of UniProt Q9HAV4 (Q9HAV4 whole entry, looked up): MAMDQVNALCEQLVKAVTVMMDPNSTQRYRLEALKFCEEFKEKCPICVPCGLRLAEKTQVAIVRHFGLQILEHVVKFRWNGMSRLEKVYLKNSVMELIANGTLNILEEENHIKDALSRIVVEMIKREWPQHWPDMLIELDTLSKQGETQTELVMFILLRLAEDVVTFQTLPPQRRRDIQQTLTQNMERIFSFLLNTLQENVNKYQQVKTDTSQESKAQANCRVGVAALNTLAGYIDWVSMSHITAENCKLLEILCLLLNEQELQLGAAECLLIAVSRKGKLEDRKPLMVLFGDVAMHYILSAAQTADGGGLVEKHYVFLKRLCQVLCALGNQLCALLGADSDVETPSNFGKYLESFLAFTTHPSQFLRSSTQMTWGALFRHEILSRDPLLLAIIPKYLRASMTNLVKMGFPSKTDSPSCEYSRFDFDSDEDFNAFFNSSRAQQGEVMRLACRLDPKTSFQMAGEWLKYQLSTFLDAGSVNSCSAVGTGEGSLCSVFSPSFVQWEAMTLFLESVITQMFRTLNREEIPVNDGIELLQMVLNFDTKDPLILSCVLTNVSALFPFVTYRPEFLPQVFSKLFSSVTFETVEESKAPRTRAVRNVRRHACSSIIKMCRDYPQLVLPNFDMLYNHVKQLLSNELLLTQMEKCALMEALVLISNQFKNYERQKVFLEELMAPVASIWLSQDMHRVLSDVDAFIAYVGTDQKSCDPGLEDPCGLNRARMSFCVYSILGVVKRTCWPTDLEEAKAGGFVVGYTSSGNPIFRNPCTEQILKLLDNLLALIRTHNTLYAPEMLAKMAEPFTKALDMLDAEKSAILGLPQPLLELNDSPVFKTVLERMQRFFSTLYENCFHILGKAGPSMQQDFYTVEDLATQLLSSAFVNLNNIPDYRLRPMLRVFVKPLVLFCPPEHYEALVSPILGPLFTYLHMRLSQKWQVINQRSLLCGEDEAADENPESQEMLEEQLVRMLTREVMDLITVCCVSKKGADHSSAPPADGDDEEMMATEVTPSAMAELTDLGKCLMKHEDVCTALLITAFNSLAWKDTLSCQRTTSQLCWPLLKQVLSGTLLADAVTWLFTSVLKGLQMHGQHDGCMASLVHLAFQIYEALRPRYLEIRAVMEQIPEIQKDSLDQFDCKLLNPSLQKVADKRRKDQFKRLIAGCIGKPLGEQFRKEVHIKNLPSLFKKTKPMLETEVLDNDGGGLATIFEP
inactive: erlotinib 0.011 | [1] 0.103 | [2] 0.105 | [3] -0.005 | [4] 0.011 | [5] 0.016 | [6] 0.023 | [7] -0.019 | [8] -0.024 | [9] -0.001

VPS28 (UniProt Q9UK41)
inactive: erlotinib -0.072 | [1] 0.031 | [2] 0.27 | [3] -0.011 | [4] 0.009 | [5] 0.023 | [6] 0.009 | [7] 0.001 | [8] -0.091 | [9] -0.043

UHRF1BP1 (UniProt Q6BDS2)
inactive: erlotinib -0.018 | [1] -0.01 | [2] 0.011 | [3] 0.033 | [4] 0.001 | [5] 0.008 | [6] -0.017 | [7] -0.009 | [8] -0.013 | [9] 0.008

VWA8 (UniProt A3KMH1)
inactive: erlotinib 0.077 | [1] 0.037 | [2] 0.017 | [3] -0.036 | [4] 0.108 | [5] 0.008 | [6] 0.017 | [7] 0.069 | [8] -0.009 | [9] 0.042

TMEM192 (UniProt Q8IY95)
inactive: erlotinib 0.044 | [1] -0.017 | [2] 0.011 | [3] -0.008 | [4] -0.011 | [5] 0.067 | [6] 0.011 | [7] -0.017 | [8] 0.039 | [9] 0.038

TRAPPC6B (UniProt Q86SZ2)
Sequence of UniProt Q86SZ2 (Q86SZ2 whole entry, looked up): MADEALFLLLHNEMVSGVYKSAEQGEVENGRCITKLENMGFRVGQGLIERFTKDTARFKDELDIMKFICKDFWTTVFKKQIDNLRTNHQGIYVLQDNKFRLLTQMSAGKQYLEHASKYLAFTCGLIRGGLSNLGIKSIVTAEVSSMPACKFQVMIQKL
inactive: erlotinib 0.026 | [1] 0.07 | [3] -0.016 | [4] 0.011 | [5] -0.006 | [6] -0.016 | [7] -0.014 | [8] -0.048 | [9] 0.018
active: [2] 0.315

WDCP (UniProt Q9H6R7)
inactive: erlotinib 0.083 | [1] -0.003 | [2] 0.058 | [3] 0.065 | [4] -0.015 | [5] 0.134 | [6] -0.022 | [7] -0.068 | [8] -0.012 | [9] -0.011

WASHC2A (UniProt Q641Q2)
inactive: erlotinib 0.008 | [1] -0.026 | [2] -0.025 | [3] 0.002 | [4] 0.004 | [5] 0.058 | [6] -0.072 | [7] -0.037 | [8] 0.029 | [9] -0.017

UBA52 (UniProt P62987)
inactive: erlotinib -0.113 | [1] -0.266 | [2] -0.659 | [3] 0.093 | [4] -0.311 | [5] -0.024 | [6] -0.029 | [7] -0.082 | [8] 0.165 | [9] -0.04

USP15 (UniProt Q9Y4E8)
inactive: erlotinib 0.026 | [1] 0.078 | [2] 0.08 | [3] -0.015 | [4] 0.027 | [5] 0.031 | [6] 0 | [7] 0.012 | [8] -0.011 | [9] -0.031

UBC (UniProt P0CG48)
inactive: erlotinib -0.007 | [1] -0.021 | [2] -0.004 | [3] 0.011 | [4] 0.024 | [5] -0.044 | [6] -0.054 | [7] 0.009 | [8] 0.043 | [9] -0.041

UQCR10 (UniProt Q9UDW1)
Sequence of UniProt Q9UDW1 (Q9UDW1 whole entry, looked up): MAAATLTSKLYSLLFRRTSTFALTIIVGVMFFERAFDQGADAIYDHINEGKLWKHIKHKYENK
inactive: erlotinib -0.026 | [1] 0.056 | [2] 0.069 | [3] -0.023 | [4] 0.034 | [5] 0.014 | [6] 0.046 | [7] -0.003 | [8] 0.006 | [9] 0

TMEM104 (UniProt Q8NE00)
Sequence of UniProt Q8NE00 (Q8NE00 whole entry, looked up): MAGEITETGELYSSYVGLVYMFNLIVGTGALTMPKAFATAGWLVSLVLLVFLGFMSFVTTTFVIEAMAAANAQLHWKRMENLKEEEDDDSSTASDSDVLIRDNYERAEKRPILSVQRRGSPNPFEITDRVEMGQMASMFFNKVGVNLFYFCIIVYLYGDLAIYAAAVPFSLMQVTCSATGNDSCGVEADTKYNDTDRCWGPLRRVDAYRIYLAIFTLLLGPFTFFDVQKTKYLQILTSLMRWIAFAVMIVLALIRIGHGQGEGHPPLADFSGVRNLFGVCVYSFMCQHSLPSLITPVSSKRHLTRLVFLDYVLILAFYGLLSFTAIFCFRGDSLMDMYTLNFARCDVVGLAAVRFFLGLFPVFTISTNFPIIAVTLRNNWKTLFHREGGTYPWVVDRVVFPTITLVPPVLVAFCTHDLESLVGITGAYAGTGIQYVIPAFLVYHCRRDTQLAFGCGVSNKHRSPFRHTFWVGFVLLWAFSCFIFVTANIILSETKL
inactive: erlotinib 0.08 | [1] -0.026 | [2] 0.037 | [3] 0.026 | [4] 0.039 | [6] 0.013 | [7] -0.015

TMEM106B (UniProt Q9NUM4)
Sequence of UniProt Q9NUM4 (Q9NUM4 whole entry, looked up): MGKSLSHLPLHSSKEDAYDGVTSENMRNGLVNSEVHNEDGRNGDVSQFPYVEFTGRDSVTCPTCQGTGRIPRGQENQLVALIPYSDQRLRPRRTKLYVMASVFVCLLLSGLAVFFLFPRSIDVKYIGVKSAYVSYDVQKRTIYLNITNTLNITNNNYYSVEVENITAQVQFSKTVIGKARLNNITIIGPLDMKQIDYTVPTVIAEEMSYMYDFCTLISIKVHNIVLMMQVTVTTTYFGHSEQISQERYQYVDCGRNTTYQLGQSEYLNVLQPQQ
inactive: erlotinib 0.007 | [1] 0.028 | [2] -0.047 | [3] 0.031 | [4] 0.051 | [5] -0.002 | [7] 0.003 | [8] -0.064 | [9] 0.15

WDR47 (UniProt O94967)
Sequence of UniProt O94967 (O94967 whole entry, looked up): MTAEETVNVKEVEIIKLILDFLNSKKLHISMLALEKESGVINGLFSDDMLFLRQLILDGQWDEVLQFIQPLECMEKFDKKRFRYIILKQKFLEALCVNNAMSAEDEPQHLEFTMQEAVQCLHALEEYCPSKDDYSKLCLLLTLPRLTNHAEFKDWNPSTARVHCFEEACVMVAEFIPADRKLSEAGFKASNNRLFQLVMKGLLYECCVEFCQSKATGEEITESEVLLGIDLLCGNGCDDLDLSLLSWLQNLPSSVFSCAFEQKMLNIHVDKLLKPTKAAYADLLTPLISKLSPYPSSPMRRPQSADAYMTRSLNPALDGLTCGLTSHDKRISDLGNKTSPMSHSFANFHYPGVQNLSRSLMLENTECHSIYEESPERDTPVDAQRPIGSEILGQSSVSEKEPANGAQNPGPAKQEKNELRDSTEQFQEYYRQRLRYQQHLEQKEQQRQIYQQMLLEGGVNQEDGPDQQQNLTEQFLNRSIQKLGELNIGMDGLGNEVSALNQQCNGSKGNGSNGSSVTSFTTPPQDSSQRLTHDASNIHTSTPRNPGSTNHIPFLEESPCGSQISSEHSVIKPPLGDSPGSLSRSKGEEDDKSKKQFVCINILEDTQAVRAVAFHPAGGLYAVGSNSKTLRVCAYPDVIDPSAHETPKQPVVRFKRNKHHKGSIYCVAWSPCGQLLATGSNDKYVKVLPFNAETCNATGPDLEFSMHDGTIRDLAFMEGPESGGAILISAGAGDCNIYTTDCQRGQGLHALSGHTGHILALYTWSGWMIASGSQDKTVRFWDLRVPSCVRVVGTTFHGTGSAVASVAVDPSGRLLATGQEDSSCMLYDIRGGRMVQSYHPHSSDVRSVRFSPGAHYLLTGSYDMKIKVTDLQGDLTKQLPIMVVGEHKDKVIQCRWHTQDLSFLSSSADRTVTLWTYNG
inactive: erlotinib 0.038 | [1] 0.065 | [2] -0.014 | [3] -0.002 | [4] -0.002 | [5] 0.06 | [6] 0.047 | [7] 0 | [8] 0.013 | [9] 0.006

TMEM219 (UniProt Q86XT9)
inactive: erlotinib -0.029 | [1] 0.035 | [2] 0.059 | [3] 0.073 | [4] 0.001 | [5] 0.015 | [7] 0.006 | [8] 0.042 | [9] 0.016

UHRF1BP1L (UniProt A0JNW5)
Sequence of UniProt A0JNW5 (A0JNW5 whole entry, looked up): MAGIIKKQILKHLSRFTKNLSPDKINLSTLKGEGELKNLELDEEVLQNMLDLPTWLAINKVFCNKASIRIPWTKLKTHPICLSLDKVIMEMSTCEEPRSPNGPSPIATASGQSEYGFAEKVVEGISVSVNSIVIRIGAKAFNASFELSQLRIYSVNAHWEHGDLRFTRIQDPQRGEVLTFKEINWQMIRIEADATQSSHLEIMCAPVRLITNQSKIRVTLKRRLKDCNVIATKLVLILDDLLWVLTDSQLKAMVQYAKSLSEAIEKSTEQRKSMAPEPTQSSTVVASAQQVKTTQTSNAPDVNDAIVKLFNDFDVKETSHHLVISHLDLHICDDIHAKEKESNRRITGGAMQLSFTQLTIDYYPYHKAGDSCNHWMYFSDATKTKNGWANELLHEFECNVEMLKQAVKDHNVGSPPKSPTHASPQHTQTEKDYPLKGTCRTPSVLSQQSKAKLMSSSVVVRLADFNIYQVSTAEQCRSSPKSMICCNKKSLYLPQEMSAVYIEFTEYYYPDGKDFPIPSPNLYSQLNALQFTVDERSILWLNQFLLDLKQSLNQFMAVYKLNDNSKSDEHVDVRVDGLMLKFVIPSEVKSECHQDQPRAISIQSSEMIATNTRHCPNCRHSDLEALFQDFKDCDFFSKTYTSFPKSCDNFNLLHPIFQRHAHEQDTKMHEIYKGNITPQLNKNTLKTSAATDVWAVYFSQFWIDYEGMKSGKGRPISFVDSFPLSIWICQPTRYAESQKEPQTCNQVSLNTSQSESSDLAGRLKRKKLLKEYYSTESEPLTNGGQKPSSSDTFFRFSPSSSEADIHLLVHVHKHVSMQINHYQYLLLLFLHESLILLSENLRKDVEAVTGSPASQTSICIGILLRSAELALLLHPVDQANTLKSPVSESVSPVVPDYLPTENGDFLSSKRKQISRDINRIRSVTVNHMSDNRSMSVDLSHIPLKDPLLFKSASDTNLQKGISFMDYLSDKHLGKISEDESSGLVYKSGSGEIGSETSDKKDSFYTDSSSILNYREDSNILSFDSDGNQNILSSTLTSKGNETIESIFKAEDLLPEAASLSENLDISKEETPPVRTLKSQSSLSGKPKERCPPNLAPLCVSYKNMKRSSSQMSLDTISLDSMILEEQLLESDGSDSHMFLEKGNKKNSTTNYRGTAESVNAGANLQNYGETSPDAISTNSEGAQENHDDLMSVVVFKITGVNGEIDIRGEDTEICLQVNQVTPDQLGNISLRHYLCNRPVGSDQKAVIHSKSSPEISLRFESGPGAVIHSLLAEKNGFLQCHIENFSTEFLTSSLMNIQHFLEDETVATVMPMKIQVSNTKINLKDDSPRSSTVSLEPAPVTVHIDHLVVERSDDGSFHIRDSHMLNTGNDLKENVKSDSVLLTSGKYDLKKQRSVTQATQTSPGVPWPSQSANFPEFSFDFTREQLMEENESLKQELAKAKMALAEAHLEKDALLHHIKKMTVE
inactive: erlotinib -0.024 | [1] 0.017 | [2] 0.016 | [3] 0.027 | [4] 0.042 | [5] 0.01 | [6] -0.009 | [7] 0.025 | [8] -0.007 | [9] 0.061

UBE2J2 isoform 3 (UniProt Q8N2K1)
Sequence of UniProt Q8N2K1 (Q8N2K1 whole entry, looked up): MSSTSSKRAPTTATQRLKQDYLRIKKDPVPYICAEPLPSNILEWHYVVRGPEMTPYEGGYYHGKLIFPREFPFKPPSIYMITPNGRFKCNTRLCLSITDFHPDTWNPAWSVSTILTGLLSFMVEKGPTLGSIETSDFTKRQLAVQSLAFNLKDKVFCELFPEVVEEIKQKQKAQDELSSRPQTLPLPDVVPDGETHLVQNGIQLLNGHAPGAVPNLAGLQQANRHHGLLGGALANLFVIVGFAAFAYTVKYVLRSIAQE
inactive: erlotinib -0.096 | [1] 0.154 | [2] 0.026 | [3] 0.07 | [4] -0.057 | [5] 0.126 | [7] -0.039 | [8] -0.145 | [9] -0.015

TMEM164 (UniProt Q5U3C3)
inactive: erlotinib -0.103 | [1] 0.178 | [2] 0.041 | [3] 0.002 | [4] 0.129 | [5] 0.078 | [7] 0.017 | [8] -0.042 | [9] 0.021

ULBP1 (UniProt Q9BZM6)
inactive: erlotinib -0.017 | [1] 0.011 | [2] 0.231 | [3] 0.044 | [4] 0.021 | [6] -0.083 | [7] 0.037 | [8] -0.073 | [9] 0.078

UXT isoform 2 (UniProt Q9UBK9)
Sequence of UniProt Q9UBK9 (Q9UBK9 whole entry, looked up): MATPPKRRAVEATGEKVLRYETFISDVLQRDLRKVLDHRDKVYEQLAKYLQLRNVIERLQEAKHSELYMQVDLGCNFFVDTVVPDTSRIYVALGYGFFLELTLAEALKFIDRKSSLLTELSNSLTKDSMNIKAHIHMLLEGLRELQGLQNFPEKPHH
inactive: [1] -0.263 | [2] 0.078 | [3] 0.113 | [4] 0.061 | [5] -0.044 | [6] -0.053 | [7] 0.012 | [8] -0.036 | [9] -0.086
active: erlotinib 0.925
